# NPR1 antag: human Npr1 receptor antagonism; HEK293 hNpr1 GloSensor cGMP, ANP-stimulated luminescence; Potency, µM (highest dose often 46.3 µM), for the others: at the top dose activity change, negative = inhibition, hits mostly inhibitors; actives 1.6% (n = 76,000); calls by dose curve; also: nearly all actives have a fitted effect of over 60% in size
#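 Compound pre-incubated 30 min at room temperature on GloSensor-loaded HEK293 cells stably carrying hNpr1 and the pGS-40F cGMP biosensor. Stimulation uses hNppA at 0.1 nM final; luminescence is taken at baseline and 20 min post-agonist.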
# HEK293 tox: kills HEK 293 cells | HEK 293 viability, ATP luminescence (CellTiter-Glo), 48-72 h | Potency, µM (series often up to 115 µM), inactives show top-dose activity change, negative = cytotoxicity, actives largely listed as inhibitors | actives 6.6% (n = 94,000); also: nearly all actives have a fitted effect of over 60% in size
#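 HEK 293 cells seeded at 250 cells/well were exposed to compound for 48 or 72 hr at 37 degree Celsius. Viability taken as ATP content by CellTiter-Glo luminescence.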
# Luciferase inh: blocks purified firefly luciferase enzyme activity; P08659; purified P. pyralis luciferase, luminescence, biochemical; Potency, µM (highest dose often 115 µM), usual class: inhibitors; actives 2.5% (n = 76,000); also: nearly all actives have a fitted effect of over 65% in size
# Target sequence (P08659 whole entry, looked up): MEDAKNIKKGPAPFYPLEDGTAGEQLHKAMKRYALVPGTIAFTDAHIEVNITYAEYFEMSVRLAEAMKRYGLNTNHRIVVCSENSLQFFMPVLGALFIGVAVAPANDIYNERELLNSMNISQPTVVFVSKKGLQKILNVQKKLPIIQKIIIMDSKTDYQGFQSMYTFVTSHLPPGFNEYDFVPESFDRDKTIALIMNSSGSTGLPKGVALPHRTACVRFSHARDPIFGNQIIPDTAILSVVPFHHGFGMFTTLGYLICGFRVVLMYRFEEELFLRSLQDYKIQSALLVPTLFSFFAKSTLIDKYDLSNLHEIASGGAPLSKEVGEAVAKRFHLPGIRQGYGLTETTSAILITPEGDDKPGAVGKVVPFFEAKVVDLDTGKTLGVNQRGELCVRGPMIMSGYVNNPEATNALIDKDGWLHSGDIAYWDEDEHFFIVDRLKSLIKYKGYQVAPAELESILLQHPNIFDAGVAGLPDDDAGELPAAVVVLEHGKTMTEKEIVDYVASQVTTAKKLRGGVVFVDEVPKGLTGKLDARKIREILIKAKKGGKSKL
#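 Luminescence read by CCD imaging after purified firefly luciferase (10nM final) was added to substrate buffer holding 10uM D-luciferin and 10uM ATP, pH 7.5, pre-dosed with compound.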
# NIH3T3 tox: NIH 3T3 cell cytotoxicity. NIH 3T3 viability, CellTiter-Glo ATP luminescence, 48-72 h. Potency, µM (top dose mostly 96.7 µM), without a hit: at the top dose activity change, negative = cytotoxicity, usual class: inhibitors. actives 4.3% (n = 94,000); also: nearly all actives have a fitted effect of over 55% in size
#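 Mouse fibroblast NIH 3T3 cells, 400 per well, received compound via pintool and were incubated for 48 or 72 hr prior to CellTiter-Glo ATP luminescence measurement.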
# GPT2 inhibitor: blocks human glutamate pyruvate transaminase 2; Recombinant GPT2, coupled pyruvate oxidase/HRP Amplex Red fluorescence; Potency, µM (top dose mostly 57.7 µM), for the others: at the top dose activity change, negative = inhibition, most hits filed as inhibitors; Q8TD30; actives 0.25% (n = 100,000); also: nearly all actives have a fitted effect of over 60% in size
#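 Fluorescence read-out: pyruvate from GPT2 turnover coupled to pyruvate oxidase, HRP and Amplex Red (0.2mM ThPP, 0.2U/mL PO and HRP, 50uM Amplex final). Substrates 250uM a-KG, 2mM L-alanine; enzyme 10ng/uL; 30 min RT.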
# * hit, by the source's call; i = inactive; ? = inconclusive; . = no result shown; ! = a repeat was not active; [ ] = remark or other dose. Sampled rows, rich in hits. Any-hit rate of the full collection: about 10%. Unless noted, calls follow the shape of the dose curve; as a rule, active = well fitted curve in the direction sought with a large enough effect; inconclusive = small, poorly fitted or top-dose-only effect, or another doubt; inactive = no such curve, though single readings can be large; an effect the other way counts as inactive or inconclusive. % is scaled to controls: 0 for no effect and ±100 for the full control effect; potency is read from the fitted curve at half-maximal effect.
SMILES,NPR1 antag,HEK293 tox,Luciferase inh,NIH3T3 tox,GPT2 inhibitor
CC1(c2ccccc2)N(Cc2ccccc2F)C(=O)OC12CCN(Cc1cccnc1)CC2 (stereo not drawn),-1%,?,i,?,i
COc1ccc2c(c1)c(CN1CCCCCCN(C)C(=O)[C@@H]3CCC[C@@H]31)cn2C,-13%,35µM*,i,28µM*,i
O=C(NC1CCCN(c2cc(-c3ccc(F)cc3)[nH]n2)C1)c1ccncc1 (stereo not drawn),-11%,?,40µM*,-6%,-17%
O=C(c1cc2ccccc2[nH]1)N1CCC(c2noc(C3CC3)n2)C1 (stereo not drawn),?,?,28µM*,?,-1%
COc1ccc(F)cc1-c1cccc(C(=O)NCCNC(=O)C(C)(C)C)c1,.,?,.,?,-13%
O=C1CN(Cc2ccc(-c3cc(F)cc(F)c3)cc2)CCN1c1cc(Cl)ncn1,1%,?,i,?,?
CCN(CC1CCN(C2CCN(C)CC2)CC1)C(=O)c1ccc(-c2ccccc2)cc1,7%,22µM*,i,28µM*,-12%
COc1ccc(-c2cc(N3CCC(NC(=O)Cc4ccccc4C)CC3)n[nH]2)cc1,-14%,?,i,?,i
OCc1ccc(CN2CCC[C@H]2c2nc(-c3ccc(N4CCOCC4)nc3)no2)o1,3%[70.6 µM],?,i,-28%[174 µM],i
COCCNc1ncc(-c2ccnc(C)c2)c2c1OCC2,7%[70.6 µM],?,i,?,i
CCOC(=O)C1CCN(C(=O)c2ccc3nc(-c4ccnc(Cl)c4)oc3c2)CC1,.,100µM*,.,100µM*,i
Cn1ncc2c(C(=O)NCc3ccc(Cl)cc3)cc(-c3ccccc3C(F)(F)F)nc21,.,32µM*,.,?,.
Cc1nn(-c2ccccc2)c2c1C(C(C)C)N(C1CCN(C(=O)c3cccc(Cl)c3)CC1)C2=O (stereo not drawn),.,18µM*,.,?,.
Cn1ccc2cc(-c3ccc4ncn(Cc5ccccn5)c(=O)c4n3)ccc21,-2%[70.6 µM],-23%[172 µM],45µM*,89µM*,0%[88.5 µM]
COc1ccccc1-c1cnc(Nc2ccc(CN3CCN(C)CC3)cc2)c2c1CCO2,-11%[70.6 µM],35µM*,?,25µM*,3%[88.5 µM]
O=C(NCC1(COc2cccnc2)C[C@@H](O)[C@@H](O)C1)C1CC1 (stereo partly drawn),?,32µM*,i,?,-7%[88.5 µM]
CCN1CCN(c2ccc3nnc(C4CCC4)n3n2)CC1,0%,-2%,i,-15%,-7%
CCC1Oc2ccc(NC(=O)c3ccccc3F)cc2CN(CCc2ccc(OC)c(OC)c2)C1=O (stereo not drawn),-1%,?,i,40µM*,i
O=C(NC1CCCCC1)c1ccc2nnc(-c3cccc(C(F)(F)F)c3)n2c1,.,32µM*,.,?,?
CN(c1ccccc1)c1ccc2nnc(-c3cc(C(=O)NC4CCC(O)CC4)ccn3)n2n1 (stereo not drawn),7%,-10%,i,?,-11%
FC(F)(F)c1cccc(Nc2cnc3ccc(N4CCOCC4)nn23)c1,?,89µM*,i,?,?
O=C(Nc1ccccc1C(F)(F)F)N1CCC(N(C(=O)C2CC2)C2CCOCC2)CC1,.,i,.,-10%,i
COc1ccccc1-c1ccc(C(=O)N2CCC(C(=O)NCCc3ccc(Cl)cc3)CC2)cc1,.,?,.,32µM*,-8%
Cc1ccsc1C(=O)NC1CCCN(c2cc(-c3ccc(F)cc3)[nH]n2)C1 (stereo not drawn),-29%,?,?,?,i
CCC(=O)c1c(O)cc(O)cc1O,.,.,.,.,5µM*
SMILES,NPR1 antag,HEK293 tox,Luciferase inh,NIH3T3 tox,GPT2 inhibitor
Cc1nn2c(c1-c1ccccc1N1CCCC1)N(C(=O)c1cc3ccccc3n1C)CCC2,-19%[70.6 µM],50µM*,i,35µM*,i
CCNC(=O)N[C@H]1C[C@@H](Cc2cc(CN3CCN(c4ccccc4)CC3)on2)C1(C)C,?,?,i,?,i
Cc1c(-c2ccccc2)[nH]c2c(CNC(=O)CN3C(=O)CNC3=O)cc(Cl)cc12,2%,?,10µM*,?,i
O=C(CCC1CCN(S(=O)(=O)c2cccc(F)c2)CC1)NCCCN1CCCC1=O,1%,1%,i,-13%,-12%
CC(=O)Nc1ccc(CN2CC3CCC(C2)N3c2ccc(C(F)(F)F)cc2)cc1,?,22µM*,i,?,2%
Cc1nc2c(c(-c3ccc(O)cc3)n1)CN(Cc1cccc3ccccc13)CCC2,?,32µM*,i,32µM*,i
COc1ccc(CC(=O)NC2CCCc3c2[nH]c2c(Cl)cccc32)cc1 (stereo not drawn),-20%,?,i,25µM*,-22%
CC(C)CN(Cc1cccnc1)C1CN(S(=O)(=O)Cc2ccccc2F)C1,4%,?,i,-27%,-8%
CN1C[C@@H](NC(=O)Nc2ccccc2)C[C@H]1c1nc(Cc2ccccc2)no1,-2%[70.6 µM],?,45µM*,?,i
O=C(Nc1ccc(F)cc1)c1cccn2cncc12,-1%[70.6 µM],?,45µM*,-27%[138 µM],-21%[88.5 µM]
Cn1c(=O)c2c(ncn2CC(=O)N2CCCC(Cc3nc(C4CCOCC4)no3)C2)n(C)c1=O (stereo not drawn),1%,-5%,i,-33%,i
COc1cccc(-c2cc(C(=O)Nc3cccc(C(F)(F)F)c3)c3cnn(C)c3n2)c1,.,32µM*,.,?,.
CCN1c2cc(C(=O)Nc3ccc(C(C)C)cc3)ccc2C(=O)N2CCCCCC21 (stereo not drawn),4%,?,i,22µM*,i
c1ccc(CCCN2Cc3[nH]cnc3C[C@H]2c2nc(-c3cnccn3)no2)cc1,1%[70.6 µM],-9%[172 µM],i,-33%[174 µM],3%[88.5 µM]
O=C(N[C@@H]1C[C@H](Cn2cc(CN3CCS(=O)(=O)CC3)nn2)[C@@H](O)[C@H]1O)c1cncnc1,-13%,-7%,i,-21%,-12%
O=C(C1CCCN(C2CCN(c3nnnn3-c3ccccc3)CC2)C1)N1CCCC1 (stereo not drawn),7%,i,i,1%,-1%
Cc1ccc(-c2noc([C@@H]3CCCN3C(=O)c3ccc(C)nc3)n2)cc1,1%,-12%,?,-24%,i
O=C1CCN(S(=O)(=O)c2ccccc2)CCCN(Cc2cn[nH]c2-c2ccc(F)cc2)CCN1,4%,-19%,i,-28%,i
COCCn1cnc2ccc(Nc3ccc(C(F)(F)F)cc3)nc2c1=O,-13%[70.6 µM],?,i,?,-8%[88.5 µM]
CN(C)S(=O)(=O)N1CCOC(c2ccc(Cl)c(Cl)c2)C1 (stereo not drawn),-15%,?,i,?,3%
CC1=C[C@@H](CNC(=O)Nc2ccccc2)[C@H](C(C)C)C[C@H]1Cc1nnc(-c2ccncc2)o1,?,22µM*,i,?,-1%
O=C1COc2ccc(OCc3ccccc3)nc2CN1CCOc1ccccc1,?,89µM*,i,?,0%[88.5 µM]
CN(C)c1cccc(Oc2nnnn2[C@H]2CO[C@H]3[C@@H]2OC[C@@H]3NC(=O)NCc2ccccc2)c1,3%,-2%,i,-3%,-4%
C=CCNC(=O)[C@@H]1Cc2cn(Cc3cccnc3)c3cccc(c23)[C@H](CC(C)C)N1,-18%[70.6 µM],50µM*,i,?,3%[88.5 µM]
O=C1COc2ccc(-c3cc(F)cc(F)c3)nc2CN1Cc1ccccc1,1%[70.6 µM],?,i,?,-2%[88.5 µM]
